In PubChem BioAssay AID504652 (National Center for Advancing Translational Sciences (NCATS), 2011):
The whole screen tested about 360,000 compounds, of which about 11,000 (3.1%) were called active. The sample holds actives, similar compounds and a random draw of the others, so the mix is not that of the screen. Cut-off read from the data, not from the text of the source: active = activity change below about -30%; inactive = the rest.

What follows are compounds tested against D(1A) dopamine receptor (Homo sapiens) (UniProt P21728) (assay: Antagonist of Human D 1 Dopamine Receptor: qHTS). Settings: HEK293 TREx D1 cells, calcium flux, dopamine EC80; at 10 µM; active compounds read low.
Method in brief: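 Cells carrying a force-coupled, tetracycline-inducible human D1 receptor report calcium flux. Each well gets a 10 s baseline, compound with 180 s monitoring, then an EC80 dopamine stimulus with a second 180 s kinetic read.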
% is set by controls: 0 for no effect and ±100 for the full control effect.

Chain of D(1A) dopamine receptor (Homo sapiens) (P21728 whole entry, looked up): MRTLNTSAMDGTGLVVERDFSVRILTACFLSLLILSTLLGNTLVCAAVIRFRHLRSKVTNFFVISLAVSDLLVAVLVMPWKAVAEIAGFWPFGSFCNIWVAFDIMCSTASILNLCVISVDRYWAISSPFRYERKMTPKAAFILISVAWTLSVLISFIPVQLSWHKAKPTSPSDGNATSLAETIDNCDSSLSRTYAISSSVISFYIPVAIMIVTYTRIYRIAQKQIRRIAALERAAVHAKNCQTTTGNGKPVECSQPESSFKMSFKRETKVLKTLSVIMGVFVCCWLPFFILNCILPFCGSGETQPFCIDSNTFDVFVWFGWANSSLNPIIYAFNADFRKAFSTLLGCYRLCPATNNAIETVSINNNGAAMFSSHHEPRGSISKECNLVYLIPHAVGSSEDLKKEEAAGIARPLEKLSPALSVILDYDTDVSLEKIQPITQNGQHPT

| Structure (SMILES) | activity change, negative = inhibition |
| --- | --- |
| CCOC(=O)c1cccc(NC(=O)C2CCCN(S(=O)(=O)c3cnc[nH]3)C2)c1 (configuration not stated) | -31.2% (active) |
| Cc1ccccc1OCC(=O)Nc1ccc(N2CCN(C(=O)C(C)C)CC2)c(Cl)c1 | -31% (active) |
| Cc1ccc(S(=O)(=O)c2c(Nc3cccc(Cl)c3)sc(C(=O)c3ccc4c(c3)OCO4)c2N)cc1 | -41.6% (active) |
| O=C(Nc1ccccc1F)C(c1ccccc1)N1Cc2ccccc2C1=O (configuration not stated) | -0.199% (inactive) |
| O=C(CSc1ccccc1F)NC1CCS(=O)(=O)C1 (configuration not stated) | 2.27% (inactive) |
| Cc1cccc(NC(=O)Cn2nc(-c3ccc(Cl)cc3)c3ccccc3c2=O)c1 | 6.9% (inactive) |
| CCN(CC)S(=O)(=O)c1ccc2c(c1)N(CC(=O)NCC(C)c1ccccc1)C(=O)CO2 (configuration not stated) | 6.95% (inactive) |
| Cc1ccccc1Nc1nn2c(=O)c3ccc(C(=O)NCCc4ccc(Cl)cc4)cc3nc2s1 | -2.1% (inactive) |
| CCn1cc(C(=O)NCC2COc3ccccc3O2)c2cc(OC)c(OC)cc2c1=O (configuration not stated) | 13.1% (inactive) |
| CCOc1ccc(NC(=O)Cn2cc(C(=O)c3ccc(C)cc3)c(=O)c3cc4c(cc32)OCCO4)cc1 | 4.79% (inactive) |
| Cc1ccc(Cl)cc1N1CCN(C(=O)CN2C(=O)COc3ccc(S(=O)(=O)N4CCOCC4)cc32)CC1 | 3.53% (inactive) |
| COc1cccc(CNC(=O)CN2C(=O)CCc3cc(S(=O)(=O)N4CCOCC4)ccc32)c1 | -4.09% (inactive) |
| COc1ccc(C)cc1NC(=O)CSc1ccc(Cl)cc1 | 3.7% (inactive) |
| O=S(=O)(c1ccc(C2CCCCC2)cc1)N1CCN(c2ccc(Cl)c(Cl)c2)CC1 | 14.7% (inactive) |
| Cc1ccccc1-c1n[nH]c(=S)n1/N=C/c1ccc(-c2ccccc2Br)o1 | -0.652% (inactive) |
| CCc1ccc(C(=O)N2CCN(S(=O)(=O)c3sc(C(=O)O)c(C)c3C(=O)O)CC2)cc1 | -68.6% (active) |
| COc1ccc(S(=O)(=O)NCC(c2ccc(N(C)C)cc2)N2CCc3ccccc32)cc1OC (configuration not stated) | -64.5% (active) |
| COc1ccc(-c2cn3c(n2)sc2cc(C(=O)Nc4ccccc4F)ccc23)cc1 | -2.21% (inactive) |
| Cc1ccc2[nH]cc(CCNC(=O)c3ccc([N+](=O)[O-])cc3)c2c1 | -29.3% (inactive) |

| Structure (SMILES) | activity change, negative = inhibition |
| --- | --- |
| CCOc1ccccc1CNCc1c(C(=O)O)c(C)n(Cc2ccc(C)cc2)c1C | 0.5% (inactive) |
| O=C(CCn1ccc2cc(S(=O)(=O)N3CCCC3)ccc21)NCc1cccc(Cl)c1 | 11.5% (inactive) |
| CCOC(=O)c1ccc(NC(=O)CSc2nc3c([nH]c4ccccc43)c(=O)n2C)cc1 | -5.11% (inactive) |
| CN(c1ccc(O)cc1)c1nc(-c2cccnc2)cs1 | 1.14% (inactive) |
| N#Cc1ccc(OCCN2C(=O)NC3(CCSC3)C2=O)cc1 (configuration not stated) | -30.6% (active) |
| Cc1ccccc1-n1c(=O)c2ccccc2n(Cc2ccc(F)cc2)c1=O | 8.59% (inactive) |
| COc1ccc(-c2nn(CC(=O)NC3CCCC3)c3c2cnc2ccc(F)cc23)cc1 | -17.2% (inactive) |
| Cc1ccc(CCNC(=O)Cn2c(-c3cccs3)cc3cc(F)ccc32)cc1 | -40.1% (active) |
| COc1ccc(C(=O)N(Cc2ccccc2)c2ccc(C)cc2)cc1S(=O)(=O)N1CCOCC1 | 8.42% (inactive) |
| COc1ccc(S(=O)(=O)NCCSc2nnnn2-c2ccccc2)cc1 | -6.65% (inactive) |
| Cn1c(=O)c2c(SCC(=O)N3CCc4ccccc43)nc(-c3ccc(Cl)cc3)nc2n(C)c1=O | -4.79% (inactive) |
| CCCn1c(NCc2ccc(N(CC)CC)cc2)nc2ccccc21 | 7.83% (inactive) |
| CCN1CCN(c2ncc3c(n2)CC(c2ccccc2O)CC3=O)CC1 (configuration not stated) | 0.271% (inactive) |
| CCc1ccc(-c2nn(-c3ccccc3)cc2CSC(=N)N)cc1 | 46% (inactive) |
| Cc1nc2ccc(S(=O)(=O)NC(C(=O)NCc3ccccc3Cl)C(C)C)cc2s1 (configuration not stated) | 18.5% (inactive) |
| CCn1c2ccccc2c2cc(CN3CCN(Cc4cccc(Cl)c4)CC3)ccc21 | -24.4% (inactive) |
| CC1CCN(S(=O)(=O)c2ccc3c(ccn3CC(=O)O)c2)CC1 | -15% (inactive) |
| O=C1/C(=C/c2ccc(F)cc2)SC(=S)N1CCCC(=O)N1CCCCC1CCO (configuration not stated) | -30.8% (active) |
| Cc1c(NC(=O)/C=C/C(=O)O)cccc1[N+](=O)[O-] | -41.8% (active) |

| Structure (SMILES) | activity change, negative = inhibition |
| --- | --- |
| Cc1ccc(CCNC(=O)c2ccc(CS(=O)(=O)Cc3cccc(C)c3)o2)cc1 | -10.5% (inactive) |
| O=C(CCc1nc(CN2CCN(S(=O)(=O)c3ccc(Br)cc3)CC2)no1)N1CCCCC1 | -0.355% (inactive) |
| CC(=O)Nc1ccc(NC(=S)NC(=O)c2ccc([N+](=O)[O-])c(C)c2)cc1 | -2.38% (inactive) |
| CC(=O)N1c2ccc(S(=O)(=O)N3CCC(C(=O)N4CCN(c5ccccc5)CC4)CC3)cc2CC1C (configuration not stated) | -7.84% (inactive) |
| Cc1ccc(C)c(Cn2c(C)c(CNCc3ccc(F)cc3)c(C(=O)O)c2C)c1 | -10.2% (inactive) |
| O=C(Nc1ccccc1Cc1ccccc1)c1ccc2c(c1)SC1=NS(=O)(=O)CCN12 | -30.1% (active) |
| O=C(COc1ccc(Cl)cc1)N(Cc1ccco1)Cc1ccco1 | -16.4% (inactive) |
| O=C(Nc1cc(Cl)cc(Cl)c1)c1ccc2c(c1)N(Cc1cccc(Cl)c1)C(=O)c1ccccc1S2=O (configuration not stated) | -24% (inactive) |
| COC(=O)c1ccc(-c2noc(CN(Cc3ccccn3)CC3CCCO3)n2)cc1 (configuration not stated) | -16.4% (inactive) |
| O=[N+]([O-])c1ccc(NCCCO)c(C(F)(F)F)c1 | 6.05% (inactive) |
| Cc1ccc(NC(=O)CSc2nc3c([nH]c4ccccc43)c(=O)n2-c2ccccc2)cc1Cl | -8.44% (inactive) |
| Cc1cc(C(=O)Nc2cccc(C(F)(F)F)c2)c2c(C)nn(-c3cccc(F)c3)c2n1 | -34.4% (active) |
| COc1ccc(CNc2cc(C)cc(C)c2)cc1OC | -45.1% (active) |
| Cc1ccc(Cn2c(CNC(=O)Cc3cccc(C)c3)nc3cccnc32)cc1 | -3.78% (inactive) |
| CSc1ccc(CCNC(=O)C2CCN(c3nnc(-n4cccc4)s3)CC2)cc1 | 11.1% (inactive) |
| Cc1cc(Cl)ccc1OCCCC(=O)NCc1ccccn1 | -2.23% (inactive) |
| Cc1ccc(NC(=O)NC(C)c2c(-n3cccc3)sc(C)c2C)c(C)c1 (configuration not stated) | -16% (inactive) |
| O=C(CSc1ncc(-c2ccccc2)[nH]1)Nc1ccc(F)cc1F | -8.22% (inactive) |
| Cn1nnnc1SCC(=O)Nc1ccccc1C(=O)NC1CC1 | -31.5% (active) |
